Pf gametocyte = kills late stage P. falciparum gametocytes. P. falciparum stage V gametocytes, ATP luminescence, 24 h. inhibition, % at 10.9 µM. actives 0.065% (n = 150,000). AID 743093;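 active = inhibition above the mean plus 3 SD of compounds within the control limits, set per campaign, cut at about 38% in these data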;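 note: 0% = DMSO wells and 100% = medium only without gametocytes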
eIF4E-4G inh = blocks eIF4E binding to eIF4G; TR-FRET eIF4E-eIF4GI(517-606) binding, 2 h; inhibition, % at 21.7 µM; P63073+Q04637; AID 782; actives 0.37% (n = 220,000);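 active = inhibition above about 30%, limit read from the data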;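 note: 0% = full FRET control wells and 100% = background wells lacking eIF4GI fragment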
14-3-3 Bad PPI = disrupts binding of bovine 14-3-3 zeta to phospho-Bad peptide; P63103; inhibition, % at 21.7 µM; actives 0.71% (n = 220,000); TR-FRET 14-3-3zeta/Dy647-pBad peptide displacement, 1 h;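 active = inhibition above about 70%, limit read from the data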;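 note: 0% = full 14-3-3 plus peptide FRET controls and 100% = background without 14-3-3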
Target sequence (P63103 whole entry, looked up): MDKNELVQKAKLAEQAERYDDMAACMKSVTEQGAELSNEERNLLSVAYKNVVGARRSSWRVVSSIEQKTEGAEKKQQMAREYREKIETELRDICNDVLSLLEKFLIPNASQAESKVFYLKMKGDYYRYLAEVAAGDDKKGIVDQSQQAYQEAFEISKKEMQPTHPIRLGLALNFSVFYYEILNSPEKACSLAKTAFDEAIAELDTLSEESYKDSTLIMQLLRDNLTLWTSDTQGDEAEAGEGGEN
Mcl-1 Bim block = human Bim-Mcl-1 interaction inhibition | inhibition, % at 10 µM | Bead-based flow cytometry, Bim peptide-Mcl-1 binding | actives 0.1% (n = 190,000) | Q07820 | AID 1009; in the data active = inhibition above about 40%;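 note: 0% = no compound tracer wells and 100% = peptide blocker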
Target sequence (Q07820 whole entry, looked up): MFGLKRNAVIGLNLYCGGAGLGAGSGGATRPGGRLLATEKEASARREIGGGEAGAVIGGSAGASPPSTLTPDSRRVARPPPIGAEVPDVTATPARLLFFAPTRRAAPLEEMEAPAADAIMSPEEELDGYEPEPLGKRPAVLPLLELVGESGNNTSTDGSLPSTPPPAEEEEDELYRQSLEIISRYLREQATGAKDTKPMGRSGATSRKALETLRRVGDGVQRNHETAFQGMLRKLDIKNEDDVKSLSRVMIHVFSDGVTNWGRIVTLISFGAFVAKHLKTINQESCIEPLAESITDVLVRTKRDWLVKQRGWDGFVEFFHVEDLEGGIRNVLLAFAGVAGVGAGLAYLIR
Mcl1-Noxa inh = Mcl-1/Noxa interaction inhibition | TR-FRET Mcl-1/Noxa peptide binding, 2 h | Q07820 | inhibition, % at 21.7 µM | actives 1.5% (n = 220,000);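 active = compounds that cut the protein-peptide binding signal by more than 50% relative to plate controls in a single-dose test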;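 note: His-tagged Mcl-1 with rhodamine Noxa BH3 peptide and terbium anti-His antibody; 0% = Mcl-1 plus Noxa peptide wells and 100% = peptide-only wells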
Mcl1 Bid PPI = Mcl-1/Bid interaction inhibition; Q07820; TR-FRET Mcl-1/Bid-Dy647 peptide binding, 1536-well; inhibition, % at 21.7 µM; actives 0.97% (n = 220,000); AID 1021;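 active = compounds that cut the binding signal by more than half at the single screening dose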;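 note: His-tagged Mcl-1 with europium anti-His antibody binding Bid BH3 peptide; 0% = Mcl-1 plus peptide wells and 100% = peptide-only wells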
An asterisk follows results filed as active; / = not tested or not shown; [ ] = another dose, or the depositor's remark. Rows were chosen to be rich in hits. Some 2.7% of all compounds tested hit in one or more screens of this group.

SMILES	Pf gametocyte	eIF4E-4G inh	14-3-3 Bad PPI	Mcl-1 Bim block	Mcl1-Noxa inh	Mcl1 Bid PPI
N#CC(C#N)=C1c2cc(S(=O)(=O)NCCO)ccc2-c2ccc(S(=O)(=O)NCCO)cc21	-6.8	-2.5	-0.7	/	-14.6	-32.4
CCOC(=O)Cc1ccc2sc(-c3ccccc3)nc2c1	/	-2.9	4.3	-6.0	7.3	-1.5
O=C(CN1CCN(c2ccc(O)cc2)CC1)NC(=O)NCc1ccco1	14.9	-0.5	-8.9	-2.0	51.6*	-50.1
O=C(CSc1nnc(SCc2ccccc2)s1)N/N=C/C=C/c1ccco1	/	23.5	-6.8	-5.0	106.4*	44.6
OCC1(CCc2ccccc2)CCN(Cc2ccc(OC(F)F)cc2)CC1	4.2	-1.5	-10.5	1.0	9.0	-17.8
Nc1cc(C(=O)N/N=C/c2cccc([N+](=O)[O-])c2)n[nH]c1=O	-0.1	1.0	-3.4	/	20.4	-55.2
O=C(O)c1cccc(Cn2c(Cl)c(/C=N/NC(=O)c3cc4ccccc4cc3O)sc2=O)c1	3.5	6.2	9.1	/	87.5*	50.1
COc1cc2c(C(=O)N3CCN(C)CC3)c(C)oc2cc1Br	/	-4.2	-1.2	-2.0	9.6	-1.1
Cc1ccc(OCc2ccc(C(=O)Nc3nc4ccccc4n3Cc3ccccc3)o2)c([N+](=O)[O-])c1	/	-1.4	16.3	-2.0	28.4	68.0*
CCc1nc(N[C@H](C(=O)O)C(C)C)c2oc3ccccc3c2n1	9.2	-3.5	4.9	/	-6.0	-8.5
CCC(C)(C(=O)NC1CCCCC1)N(C(=O)CNC(=O)c1ccccc1)c1c(C)n(C)n(-c2ccccc2)c1=O (configuration not stated)	-17.0	-2.9	-1.4	2.0	10.1	-32.4
COc1ccc(/C(=C/Nc2cccc(Br)c2)C(C)=O)cc1OC	-26.0	1.8	-1.1	-3.0	16.7	-17.9
CCCCNC(=O)C1CCN(C/C(C)=C/c2ccccc2)CC1	-34.6	-2.1	70.9*	0.0	11.5	14.0
COc1cc(/C=C/C(=O)OCC(=O)Nc2ccc([N+](=O)[O-])cc2)ccc1O	-7.8	5.2	-3.9	/	26.4	-23.9
COc1cc(/C=N/NC(=O)c2ccc(CSc3nncn3C)cc2)cc(OC)c1O	14.3	9.9	-12.0	0.0	55.1*	-33.6
CCOC(=O)N1CCN(Cc2ccccc2Cl)CC1	-12.5	-1.2	74.6*	-1.0	0.5	-13.2
Cc1ccc(CNC(=O)CCS(=O)(=O)c2cccc3nonc23)cc1	-1.1	0.0	-4.9	-1.0	4.4	93.1*
Cc1ccc(C(=O)N2CC(=O)Nc3ccc(F)cc3C2c2ccccc2)cc1[N+](=O)[O-] (configuration not stated)	2.8	5.3	5.1	-4.0	18.3	13.5
O=C1COc2ccc(C(=O)COc3ccc([N+](=O)[O-])cc3)cc2N1	-5.8	-2.6	0.2	/	31.4	-1.3
COc1cc(NC(=O)c2cccnc2)ccc1-c1cc2ccccc2oc1=O	-10.9	-0.9	35.0	-1.0	50.6*	20.3
Cc1ccc(-n2c3nc(=O)n(C)c(=O)c-3cc3ccccc32)cc1	4.6	8.1	44.9	/	-3.8	43.6
Cc1cc([N+](=O)[O-])c(C)cc1-c1ccc(/C=N/NC(=O)Cn2nnnc2N)o1	-2.4	22.5	87.8*	1.0	54.9*	52.6*
Oc1ccc(/C=N/Nc2ccc(C(F)(F)F)cn2)cc1	/	-1.0	-5.9	0.0	27.7	-46.5
COc1ccc(/C=C2\SC(=O)N(CC(=O)NNC(=O)c3ccccc3O)C2=O)cc1OC	-8.6	6.0	20.7	-6.0	53.2*	60.0*
Cn1c(=O)nc2n(Cc3ccccc3)c3cccc(Cl)c3cc-2c1=O	-6.4	10.7	6.7	-5.0	36.4	62.0*
SMILES	Pf gametocyte	eIF4E-4G inh	14-3-3 Bad PPI	Mcl-1 Bim block	Mcl1-Noxa inh	Mcl1 Bid PPI
O=C(CO/N=C/c1ccccc1O)N1CCc2ccccc21	/	0.7	-15.4	-4.0	28.7	-15.0
Cc1cc(N/N=C/c2ccc(O)cc2)nc(NS(=O)(=O)c2ccccc2)n1	-11.9	12.6	4.8	7.0	53.5*	-11.3
CCN(CCNC(=O)C1CCCN(Cc2nc(-c3ccc(OC)cc3)oc2C)C1)c1ccccc1 (configuration not stated)	-5.1	5.9	85.9*	0.0	12.5	-69.2
Cc1cnc(NC(=O)c2cncc(Br)c2)s1	-18.4	0.2	-18.3	-2.0	-6.5	-9.9
COCCN1Cc2cccc(C(=O)Nc3cccc(C)c3C)c2C1=O	/	0.7	-1.3	-3.0	90.4*	91.4*
COc1ccccc1C(=O)NNC(=O)CCCN1C(=O)/C(=C/c2cccs2)SC1=S	-17.2	1.1	11.8	-5.0	52.1*	34.6
Oc1c(Br)cc(C=Nc2ccc3nc(-c4ccccc4)[nH]c3c2)c(O)c1Br	-5.7	9.9	1.6	4.0	94.1*	-64.3
Nc1cc2nsnc2cc1Br	/	13.2	7.8	0.0	61.1*	-44.1
CCSC(=S)c1c(C)[nH]n(-c2ccccc2)c1=O	-3.0	0.1	5.4	/	23.9	-4.8
O=C(NCCCN1CCOCC1)c1cccnc1	-28.0	12.4	8.3	-2.0	2.7	0.5
CCO[C@@H]1OC(C(=O)N2CCCCCCC2)=C[C@H](c2ccc(C(F)(F)F)cc2)[C@H]1CCCO	/	-0.1	-0.9	-1.0	-34.4	-0.9
Cc1ncc(CO)c(/C=N/NC(=O)c2cc(O)c(O)c(O)c2)c1O	/	4.8	-1.8	4.0	67.1*	-65.8
CCOc1ccc(CCNC(=O)CN2C(=O)NC(CCSC)C2=O)cc1OCC (configuration not stated)	/	0.5	-4.4	-1.0	2.3	-42.6
CCN(CC)S(=O)(=O)c1ccc(Cl)c(C(=O)Oc2cccnc2)c1	/	57.6*	27.3	-2.0	7.5	-16.6
CCC(c1nnnn1CCc1ccccc1)N1CCN(C(=O)c2ccco2)CC1 (configuration not stated)	/	-1.4	74.5*	0.0	24.9	18.8
Cc1ccc(NCC(=O)N/N=C/c2ccncc2)cc1	-1.1	0.9	-6.9	1.0	12.9	-69.4
OC(COCC1COc2ccccc2O1)CN1CCN(c2ccccn2)CC1 (configuration not stated)	/	-0.8	80.0*	-1.0	22.9	9.1
O=S(=O)(O)c1nc2ccccc2n1Cc1ccccc1	/	-1.5	70.6*	4.0	-0.8	0.1
O=C(CSc1ccc2ccccc2n1)Nc1nsc(-c2ccc(Cl)cc2)n1	7.7	5.8	51.7	-270.0	18.6	61.0*
CC(=O)c1c(C)nc(-c2ccc(Cl)cc2)nc1N=CN(C)C	12.7	59.7*	84.3*	-1.0	19.9	3.0
COc1cc(/C=C2\SC(=O)N(CC(=O)Nc3cccc(C)c3)C2=O)cc([N+](=O)[O-])c1O	14.8	-0.5	2.3	-1.0	58.6*	-18.0
Cn1c(=O)c2c(=O)cc(N)[nH]c2n(C)c1=O	17.3	-2.0	-2.9	/	3.8	-32.5
CCOC(=O)c1sc(N)c(C#N)c1CSc1nnc(C2CCCCC2)n1N	/	4.1	4.7	-4.0	26.8	-0.6
Cc1ccc(S(=O)(=O)NNC(=O)C2CC=CCC2C(=O)O)cc1 (configuration not stated)	-5.6	1.9	-18.3	-1.0	4.7	-24.2

Compound activity deposited in PubChem by several laboratories.
